Shown are actives, neighbours in structure and some others; about 5.7% of the full set was active somewhere.
AHR act: activates the human aryl hydrocarbon receptor; P35869; AHR-responsive luciferase reporter cells, luminescence; activation, % at 5 µM; actives 2.5% (n = 320,000); AID 2796; in the data active = activation above about 47%;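 also: 0% = vehicle wells and 100% = reference agonist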
DAX1 inh-1: blocks DAX1 repression of SF-1 activated StAR promoter | HEK293T StAR-luciferase reporter, SF-1/DAX-1 repression relief | inhibition, % at 6.8 µM | actives 1.1% (n = 370,000);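 active = inhibition above the mean over all tested compounds plus 3 SD, cut at about 3.6% in these data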;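 also: 0% = DAX-1 cells with DMSO and 100% = cells lacking DAX-1 with DMSO; higher inhibition means more luminescence from relief of DAX-1 repression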
DAX1 inh-2: NR0B1 (DAX1) inhibition; actives 0.99% (n = 340,000); HEK293 Gal4-DAX1 luciferase reporter, luminescence; inhibition, % at 6.75 µM; P51843;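 active = inhibition above the mean over all tested compounds plus 3 SD, cut at about 4.2% in these data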;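 also: 0% = DAX1-transfected cells with DMSO and 100% = empty-vector control cells with DMSO; inhibition shows as a rise in luminescence from relieved DAX1 repression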
hgDAF12 agonist: agonists of H. glycines DAF-12 nuclear receptor. HEK293 GAL4-hgDAF12 UAS-luciferase reporter, agonist luminescence; normalized to butyrate control. activation, % at 6.8 µM. actives 1.8% (n = 370,000). AID 687014;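 active = activation above a cutoff set at the mean of all screened compounds plus 3 SD, cut at about 10% in these data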;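 also: 0% = DMSO wells and 100% = sodium butyrate wells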
ssDAF12 agonist: activates DAF-12 receptor from parasite S. stercoralis; actives 1% (n = 370,000); activation, % at 6.8 µM; HEK293 ssDAF-12/GRIP1 lit1-tk-luc reporter, luminescence; % of 3 µM dafachronic acid response;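 active = activation above the mean over all tested compounds plus 3 SD, cut at about 0.9% in these data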;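 also: 0% = DMSO-only wells and 100% = 3 µM delta7-dafachronic acid wells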
hcDAF-12 act: activates DAF-12 receptor from parasite H. contortus; HEK293 hcDAF-12 lit1-tk-luc reporter, luminescence; 0% DMSO, 100% Δ7-dafachronic acid; activation, % at 6.8 µM; actives 1.4% (n = 370,000); AID 652067;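 active = activation above the mean of all tested compounds plus 3 SD, cut at about 5.5% in these data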;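 also: 100% = response to 3 µM Δ7-dafachronic acid high control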
DAX1 conf: NR0B1 (human) inhibition, confirmation | actives 87% (n = 2,400) | HEK293T StAR-promoter luciferase reporter, SF-1/DAX-1 repression | inhibition, % at 6.8 µM | AID 652134 | shares compounds with DAX1 inh-1;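 active = inhibition above the average of every tested compound plus 3 SD, cut at about 3.8% in these data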;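 also: 0% = DAX-1 cells with DMSO and 100% = no DAX-1 control cells with DMSO; active compounds raise luminescence by relieving repression of the StAR reporter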
SF1 AF2mut Luc: counter-screen for DAX1 inhibitors: nonselective inhibitors with SF-1 AF2 mutant. HEK293 StAR-luciferase, luminescence. inhibition, % at 6.8 µM. actives 78% (n = 2,400). shares compounds with DAX1 inh-1. AID 652136;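 active = inhibition above the mean of all tested compounds plus 3 SD, cut at about 3% in these data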;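 also: 0% = DAX-1 transfected cells with DMSO and 100% = cells without DAX-1 with DMSO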
LXR ag: counter-screen for hcDAF-12 agonists: agonists of human LXR-beta; shares compounds with hcDAF-12 act; HEK293 Gal4-LXR tk-luc reporter, luminescence, 24 h; normalized: DMSO 0%, positive control 100%; activation, % at 6.8 µM; 3,400 tested, under 10 active;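 active = mean percent activation of the reporter above a cutoff set as the average over tested compounds plus their standard deviation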
hcDAF12 ag: hcDAF-12 agonism, confirmation assay | shares compounds with hcDAF-12 act | HEK293 hcDAF-12 lit1-tk-luc reporter, luminescence; % of Δ7-dafachronic acid response | activation, % at 6.8 µM | actives 61% (n = 3,400);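 active = mean activation across triplicate tests above the threshold derived from the earlier primary screen, cut at about 5.5% in these data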;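 also: 0% = DMSO only wells and 100% = 3 µM Δ7-dafachronic acid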
* hit, by the source's call; . = no result shown.

SMILES	AHR act	DAX1 inh-1	DAX1 inh-2	hgDAF12 agonist	ssDAF12 agonist	hcDAF-12 act	DAX1 conf	SF1 AF2mut Luc	LXR ag	hcDAF12 ag
O=C(Nc1ccc(N2CCCC2)cc1)c1cccc(F)c1	7.1	4.6*	3.0	11.1*	0.1	8.8*	10.4*	2.3	1.2	5.7*
CCCn1c(C)cc(C(=O)COC(=O)c2nccnc2N)c1C	0.4	5.7*	0.2	12.6*	1.3*	7.4*	14.9*	5.6*	1.0	5.9*
Clc1ccc(Cn2cc(/C=N/n3cnnc3)c3ccccc32)c(Cl)c1	6.9	0.4	-1.0	-2.4	-1.3	-1.6	.	.	.	.
CN(CC(=O)Nc1cccc(F)c1)C(=O)Cc1ccsc1	.	-0.5	0.8	2.2	-0.7	1.3	.	.	.	.
CCOC(=O)C1(CC2CCCCO2)CCN(S(=O)(=O)c2ccc(C)s2)CC1 (configuration not stated)	-2.1	-0.1	-0.5	-0.8	-1.1	0.1	.	.	.	.
Cc1ccsc1/C=N/Nc1nc2ccccc2s1	70.5*	7.1*	2.9	20.3*	5.5*	20.8*	15.8*	12.7*	1.9	22.8*
CCN(CC)c1nc(-c2ccccc2)ncc1S(=O)(=O)c1ccc(C)cc1	0.7	-0.5	0.5	0.9	-1.6	0.1	.	.	.	.
O=C(/C=C/Nc1ccccc1F)c1cccs1	57.1*	5.7*	-0.2	29.1*	3.9*	26.2*	15.2*	7.8*	2.4	22.5*
O=C(N/N=C/C(Br)=C\c1ccccc1)c1cccs1	5.4	2.0	.	9.1	-0.2	4.0	.	.	.	.
CCCN1CCN(C(=O)c2cc3c(s2)-c2ccccc2OC3)CC1	1.6	5.4*	1.4	4.8	0.3	3.7	9.9*	5.2*	.	.
Nn1c(SCC(=O)Nc2ccc3c(c2)OCO3)nnc1-c1cccc(Cl)c1	35.0	0.1	1.4	0.3	-1.6	-0.8	.	.	.	.
NC(=O)C1CCN(C(=O)c2cc3c(s2)CCCC3)CC1	18.1	5.7*	1.7	6.5	-0.8	1.1	4.9*	2.4	.	.
COc1ccc(NC(=O)c2oc3ccccc3c2C)cn1	50.7*	6.4*	0.8	6.7	1.1*	11.3*	6.1*	6.2*	0.5	9.8*
CN[C@H](C)C(=O)NC[C@H]1O[C@@H](n2cc(C)c(=O)[nH]c2=O)C[C@@H]1O	.	-0.4	2.0	-0.5	-0.6	-1.1	.	.	.	.
CCOC(=O)c1ccc2c(c1)nc(COc1ccc3ccccc3c1)n2CC	1.0	0.6	0.5	-1.7	-1.5	-1.8	.	.	.	.
CCc1c(C)nc2cc(-c3ccccc3)[nH]n2c1=O	44.9	1.1	2.3	7.7	0.3	3.1	.	.	.	.
Cc1n[nH]c(C)c1NC(=O)CN1CCN(S(=O)(=O)c2ccc(C(F)(F)F)cc2)CC1	.	4.6*	-0.6	-0.9	-1.2	0.1	0.5	5.2*	.	.
O=C(Nc1ccc(-c2nc3ccccc3[nH]2)cc1)C1CCCO1 (configuration not stated)	2.3	7.7*	-1.0	13.1*	0.0	5.4	15.3*	8.9*	.	.
CCOC(=O)c1c(NC(=O)CCCC(=O)O)sc2c1CCC2	1.4	0.1	-0.4	-4.9	-1.8	-1.6	.	.	.	.
Cc1ccc(-n2c(C)c(C)c3c(NCCCO)ncnc32)cc1	.	1.6	0.1	3.5	-0.8	1.6	.	.	.	.
CC(C)c1cc(C(=O)Nc2ccc3c(c2)OCO3)no1	39.7	6.4*	1.5	8.4	2.0*	12.5*	15.7*	7.1*	1.2	7.9*

Screens from PubChem.
